Measured values: PubChem BioAssay (NCI)
“And” between values parts separate entries of the source, which are not always exact repeats. Equal values may be shown once. The panel holds about 79,000 compounds, 15% with a hit somewhere; the sample as a whole holds those more often. Some compounds were tested as several samples or in several runs, with calls that do not always agree. The source made the active and inactive calls. No stated cut-off is given here; in the data, active means growth inhibition above about 70%; inactive means the rest.

What was measured:
[1] = NCI Yeast Anticancer Drug Screen. Data for the rad50 strain (AID 155);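 further: 0% = growth of vehicle-only cultures of the same strain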; conditions: S. cerevisiae rad50 strain growth inhibition, stronger effect = higher value
Summary of the method: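 Inhibition values express reduced yeast growth in compound-treated cultures relative to vehicle-treated controls.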

[2] = NCI Yeast Anticancer Drug Screen. Data for the mec2-1 strain (AID 157); conditions: S. cerevisiae mec2-1 strain, stronger effect = higher value
Summary of the method: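 Mutant yeast (mec2-1) grown with compound; growth inhibition relative to vehicle control reported.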

[3] = NCI Yeast Anticancer Drug Screen. Data for the sgs1 mgt1 strain (AID 161);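 further: 0% = growth of cultures given vehicle only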; conditions: S. cerevisiae sgs1 mgt1 strain, stronger effect = higher value
Summary of the method: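 This yeast growth screen uses a strain with defined DNA-repair lesions; compound-treated growth is compared with vehicle-treated growth.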

[4] = NCI Yeast Anticancer Drug Screen. Data for the cln2 rad14 strain (AID 165);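 further: 0% = growth equal to vehicle treated cultures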; conditions: S. cerevisiae cln2 rad14 strain, stronger effect = higher value
Summary of the method: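 Readout is yeast growth inhibition versus vehicle-treated controls, using a strain with cln2 and rad14 alterations exposed to compound.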

[5] = NCI Yeast Anticancer Drug Screen. Data for the bub3 strain (AID 167); conditions: S. cerevisiae bub3 mutant strain, stronger effect = higher value
Summary of the method: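 Steps: expose the mutant yeast strain to compound; grow alongside vehicle-treated cultures; measure growth; express inhibition against the vehicle cultures.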

[6] = NCI Yeast Anticancer Drug Screen. Data for the mlh1 rad18 strain (AID 175); conditions: S. cerevisiae mlh1 rad18 strain growth inhibition, stronger effect = higher value
Summary of the method: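 Genetically defined yeast (DNA repair-deficient) exposed to compounds; growth inhibition determined relative to vehicle.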

[7] = at 5.0 µM (retest, dose inferred, filed as 0.5)
[8] = at 50.0 µM (retest, dose inferred, filed as 5.0)

Measured: growth inhibition

Cc1ccc(P(c2ccc(C)cc2)c2ccc(C)cc2)cc1
active: [1]; [8] 96% | [2]; [8] 98% | [5]; at 33.0 µM 78% | [5]; [8] 88% | [5]; at 50.0 µM 75.8% | [5]; at 100.0 µM 75% | [6]; [8] 97%
inactive: [1]; at 1.2 µM 16% | [1]; at 3.7 µM 26% | [1]; [7] 57% | [1]; at 11.0 µM 25% | [1]; at 33.0 µM 33% | [1]; at 50.0 µM 37.7% | [1]; at 100.0 µM 36% | [2]; at 1.2 µM -3% | [2]; at 3.7 µM -2% | [2]; [7] 58% | [2]; at 11.0 µM 2% | [2]; at 33.0 µM 24% | [2]; at 50.0 µM 9.9% | [2]; at 100.0 µM 32% | [3]; [7] 7% | [3]; [8] 43% | [3]; at 50.0 µM 39.2% | [4]; [7] 69% | [4]; [8] 44% | [4]; at 50.0 µM 35.9% | [5]; at 1.2 µM 20% | [5]; at 3.7 µM 43% | [5]; [7] 43% | [5]; at 11.0 µM 57% | [6]; [7] 49% | [6]; at 50.0 µM 26.4%

CCOC(=O)C1CC12c1ccccc1-c1ccccc12 (stereo not drawn)
inactive: [1]; [7] 2% | [1]; [8] 23% | [2]; [7] -6% | [2]; [8] 29% | [2]; at 50.0 µM 52.9% | [3]; [7] -23% | [3]; [8] 48% | [3]; at 50.0 µM 67.2% | [4]; [7] -6% | [4]; [8] -5% | [4]; at 50.0 µM 19.8% | [5]; [7] 1% | [5]; [8] 4% | [5]; at 50.0 µM 14.9%
active: [1]; at 50.0 µM 73.5%

COC(COC(N)=O)C1=C(N2CC2)C(=O)C(C)=C(N2CC2)C1=O (stereo not drawn)
inactive: [1]; [7] 47% | [1]; at 50.0 µM 66.1% | [2]; [7] 39% | [3]; [7] 50% | [3]; at 50.0 µM 43.3% | [4]; [7] 40% | [4]; at 50.0 µM 50.6% | [5]; [7] 42% | [5]; at 50.0 µM 24.9%
active: [1]; [8] 98% | [2]; [8] 99% | [2]; at 50.0 µM 71.2% | [3]; [8] 99% | [4]; [8] 98% | [5]; [8] 99% | [6]; [7] 76% | [6]; [8] 97%

O=C(O)c1ccccc1.[Ag]
99% (active) and -5% (inactive): [3]; [7]
inactive: [4]; [7] 36% and 39%
95% (active) and 60% (inactive): [2]; [7]
97% (active) and 58% (inactive): [1]; [7]
100% (active) and -1% (inactive): [5]; [7]
99% (active) and 40% (inactive): [6]; [7]
active: [1]; at 1.2 µM 95% | [1]; at 3.7 µM 101% | [1]; at 11.0 µM 99% | [1]; at 33.0 µM 99% | [1]; [8] 99% and 98% | [1]; at 50.0 µM 90.8% and 91.2% | [1]; at 100.0 µM 99% | [2]; at 1.2 µM 89% | [2]; at 3.7 µM 101% | [2]; at 11.0 µM 99% | [2]; at 33.0 µM 99% | [2]; [8] 99% | [2]; at 50.0 µM 93.2% and 93% | [2]; at 100.0 µM 99% | [3]; [8] 98% and 99% | [3]; at 50.0 µM 93.1% and 93.5% | [4]; [8] 97% and 100% | [4]; at 50.0 µM 91.6% and 91.4% | [5]; at 1.2 µM 93% | [5]; at 3.7 µM 101% | [5]; at 11.0 µM 99% | [5]; at 33.0 µM 99% | [5]; [8] 98% and 99% | [5]; at 50.0 µM 91.5% | [5]; at 100.0 µM 99% | [6]; [8] 99% and 100% | [6]; at 50.0 µM 90.8% and 91.3%
